The values that follow come from PubChem BioAssay (NCI).

Molecules are shown by their SMILES. Compounds without any hit were thinned out: in the full panel of roughly 79,000, 15% have a hit. A number with no mark means an inactive call. Activity calls are given as the source filed them. No stated cut-off is given here; in the data, active means growth inhibition above about 70%; inactive means the rest.

A short description of the assay: NCI Yeast Anticancer Drug Screen. Data for the rad14 strain (AID 159).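 Further: 0% = growth of vehicle-treated control cultures.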 To be noted: S. cerevisiae rad14 strain growth inhibition, stronger effect = higher value. The method, then: Growth inhibition of yeast strains with defined genetic alterations is measured as a screen for potential anti-cancer activity. Selected strains with alterations in DNA damage repair or cell cycle control were exposed to compounds and growth inhibition was measured relative to vehicle treated controls. The strain used in this assay is rad14

`CCC(C)(c1ccc(O)c(C)c1)c1ccc(O)c(C)c1`: the growth inhibition is, setting by setting: (at 1.2 µM) -38%; (at 3.7 µM) -43%; (at 11.0 µM) 15%; (at 33.0 µM) 98% (active); (at 100.0 µM) 98% (active).

On to `COC(=O)CSc1nnc(CSc2ccc(Cl)cc2)n1-c1ccccc1`, for which the growth inhibition was 0% (at 1.2 µM); 2% (at 3.7 µM); 10% (at 11.0 µM); 15% (at 33.0 µM); 13% (at 100.0 µM).

With `COc1cc(N)ccc1Nc1c2ccccc2nc2ccccc12`, the growth inhibition (at 1.2 µM) is -43%; the growth inhibition (at 3.7 µM) was -25%; the growth inhibition (at 11.0 µM) was -5%; the growth inhibition (at 33.0 µM) is 13%; the growth inhibition (at 100.0 µM) was 66%.

Regarding `NC(N)=NCCCS(=O)(=O)Nc1ccc(Nc2c3ccccc3nc3cc([N+](=O)[O-])ccc23)cc1`, the growth inhibition is -10% (at 1.2 µM); -1% (at 3.7 µM); -1% (at 11.0 µM); 31% (at 33.0 µM); 81% (active) (at 100.0 µM).

For the molecule `Nc1ccc(S(=O)(=O)Nc2ccc(Nc3c4ccccc4nc4ccccc34)cc2)cc1`, the growth inhibition (at 1.2 µM) is 7%; the growth inhibition (at 3.7 µM) was 18%; the growth inhibition (at 11.0 µM) was 14%; the growth inhibition (at 33.0 µM) is 25%; the growth inhibition (at 100.0 µM) is 58%.

Regarding `Cc1cccc(/C=N\NC(=S)N2CCCCC2)n1`, the growth inhibition is, setting by setting: (at 1.2 µM) -19%; (at 3.7 µM) 90% (active); (at 11.0 µM) 98% (active); (at 33.0 µM) 98% (active); (at 100.0 µM) 98% (active).

Take `CCCCC(CC)C(=O)Oc1ccc(C(=O)c2ccccc2)c(O)c1` (stereo not given): the growth inhibition was -5% (at 1.2 µM); -6% (at 3.7 µM); -8% (at 11.0 µM); 29% (at 33.0 µM); 97% (active) (at 100.0 µM).

On to `OCCN(CCO)c1ccc2c(c1)Cc1ccccc1-2`, for which the growth inhibition runs as follows: (at 1.2 µM) 3%; (at 3.7 µM) -4%; (at 11.0 µM) 23%; (at 33.0 µM) 15%; (at 100.0 µM) 31%.
